# Assay outcomes (PubChem)
# HPGD inh: inhibitors of human 15-hydroxyprostaglandin dehydrogenase (HPGD) | Potency, µM, inactives show at the highest dose activity change, negative = inhibition, actives largely listed as inhibitors | actives 4.3% (n = 150,000) | purified HPGD, NADH fluorescence kinetic, PGE2 substrate | P15428; also: potency is read from the fitted curve at half-maximal effect
# Target sequence (P15428 whole entry, looked up): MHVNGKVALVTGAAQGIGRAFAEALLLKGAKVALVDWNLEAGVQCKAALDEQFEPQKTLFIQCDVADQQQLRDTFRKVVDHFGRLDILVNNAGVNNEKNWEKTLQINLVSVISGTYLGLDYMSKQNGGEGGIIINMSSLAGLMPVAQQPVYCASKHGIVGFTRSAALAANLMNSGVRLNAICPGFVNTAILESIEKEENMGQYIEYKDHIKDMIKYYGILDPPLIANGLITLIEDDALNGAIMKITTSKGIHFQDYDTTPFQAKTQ
#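 NADH formation kinetics: reaction with 30 uM PGE2 and 1 mM NAD+ (final), 20 nM enzyme, Tris-HCl pH 8 with Tween 20, after 15 min compound preincubation at room temperature. Fluorescence change, last versus first of five reads.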
# IMPase inh: IMPase inhibition in cells | CHO-M1 cells, IP1 accumulation, HTRF TR-FRET ratio | P97697 | AID 901 | 120,000 tested, under 10 active | inhibition (IP1 accumulation), % at 46.1 µM; active = well fitted curve in the direction sought with a large enough effect in the signal ratio, not every such curve was filed as active; inconclusive = small, poorly fitted or top-dose-only effect, or a change in a side signal; inactive = no such curve, though single readings can be large or run the other way; the % refers to the signal ratio;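 also: cells stimulated with carbachol in lithium chloride buffer; plate controls were DMSO basal wells for no effect and reference inhibitor wells for full effect; higher means more IMPase inhibition seen as more IP1 and lower FRET ratio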
# Target sequence (P97697 whole entry, looked up): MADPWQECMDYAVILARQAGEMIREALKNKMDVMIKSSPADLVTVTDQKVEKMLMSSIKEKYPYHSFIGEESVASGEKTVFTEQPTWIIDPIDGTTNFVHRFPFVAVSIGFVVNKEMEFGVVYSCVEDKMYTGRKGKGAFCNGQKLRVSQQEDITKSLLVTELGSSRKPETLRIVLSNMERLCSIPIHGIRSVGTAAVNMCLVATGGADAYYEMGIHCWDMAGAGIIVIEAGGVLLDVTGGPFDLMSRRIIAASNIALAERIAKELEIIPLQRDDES
#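 Carbachol-driven Gq signalling in CHO-M1 cells (2000/well) generates IP1. Compounds that block IMPase raise IP1 and so reduce the FRET signal from Eu-anti-IP1 and d2-IP1 after a 10 min room-temperature lysis.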
# ALDH1A1 inh: inhibitors of human aldehyde dehydrogenase 1A1; actives 7.3% (n = 220,000); Potency, µM (doses to about 75.3 µM), for the others: at the top dose activity, negative = inhibition, most hits filed as inhibitors; P00352; AID 1030; Purified ALDH1A1, NADH fluorescence, propionaldehyde substrate;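 also: potency is read from the fitted curve at half-maximal effect; plate controls were no enzyme wells and a reference inhibitor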
# Active calls of the source: *; ? = inconclusive; / = no result shown; [ ] = another dose, or the depositor's remark. Hits are enriched below; roughly 9% of the tested compounds scored in any of these assays. Unless noted, calls follow the shape of the dose curve; as a rule, active = well fitted inhibition curve with a large enough effect (not every such curve was filed as active); inconclusive = small, poorly fitted or top-dose-only effect, or another doubt; inactive = no such curve, though single readings can be large or run the other way. Unless noted, % is scaled to controls: 0 for no effect and ±100 for the full control effect.
SMILES,HPGD inh,IMPase inh,ALDH1A1 inh
O=S(=O)(Nc1cc(Sc2cccc3cccnc23)c(O)c2ccccc12)c1ccc(F)cc1,1.3µM*,/,28µM*
COc1ccc(-n2c(=O)cc(N3CCN(c4ccccc4OC)CC3)[nH]c2=O)cc1,-9%,5,-2%
O=C(COc1cc(F)ccc1[N+](=O)[O-])Nc1ccc(N2CCOCC2)cc1,/,/,13µM*
CC(C)CC(=O)Nc1ccnc(-c2ccncc2)n1,/,/,-4%
CCOC(=O)N1CCN(C(=O)C2CCC(CNS(=O)(=O)c3ccc(Cl)cc3)CC2)CC1 (stereo unspecified),-4%,5,-2%
O=C(O)CCC(=O)C(=O)O,-16%,/,5%[13.5 µM]
Cc1ccc2oc(-c3cc(NC(=O)CC(C)C)ccc3Cl)nc2c1,/,-1,/
Cc1c(C(=O)N2CCC(C)CC2)sc2ncnc(N(C)c3ccccc3)c12,8.9µM*,?,?
Cc1cc(C)nc(SCCc2ccncc2)n1,-21%,8,25µM*
C=CS(=O)(=O)c1ccc(Oc2ccc(S(=O)(=O)C=C)cc2)cc1,-20%,/,0.032µM*
O=C(Nc1ccc(N2CCCC2)c(Cl)c1)c1ccc([N+](=O)[O-])cc1,-7%,/,5%
COc1ccc(-n2c(=S)[nH]c3ccccc32)cc1,22µM*,7,32µM*
COc1ccccc1N1CCN(CC(=O)Nc2sccc2C#N)CC1,-12%,-4,?
NC(CCC(=O)N[C@@H](CS)C(=O)NCC(=O)O)C(=O)O (stereo partly specified),-2%,/,12%
Cc1cc(C(N)=O)c2cc(Br)ccc2n1,-8%,-8,1%
O=C(c1ccco1)c1nnn(Cc2ccccc2)c1-c1ccccc1,-11%,?,11µM*
CC(=O)Oc1ccc(N2C(=O)C3C4C=CC(O4)C3C2=O)cc1 (stereo unspecified),32µM*,-1,0.45µM*
O=C(C1=C[C@@H](C2CC2)C[C@@H](OCc2ccc(CO)cc2)O1)N1CCN(Cc2ccccc2)CC1,/,/,-10%
COc1ccc(CNC(=O)c2c(-c3cc(Cl)c(OC)c(Cl)c3)noc2C)cc1,-7%,2,0.045µM*
COC(=O)C1=C(C)N=C2SC(C#N)=C(N)N2C1c1ccc(OC)cc1 (stereo unspecified),-18%,11,?
CC(=NCc1cccc(Cl)c1)c1nc(-c2ccco2)oc1O,-15%,/,18µM*
COC(=O)c1cc(C(=O)OC)cc(N2C(=O)CC(NNC(=O)c3ccc(C)cc3)C2=O)c1 (stereo unspecified),14µM*,/,2%
O=C(N[C@@H](c1ccccc1)[C@@H]1C[C@H]1C(=O)NCc1ccccc1)OCc1ccccc1,-3%,/,?
Cn1c(NC(=O)Cc2cccc3ccccc23)cc(=O)n(C)c1=O,/,/,14µM*
O=C(c1ccc(Br)cc1)N1CCCC1,7.9µM*,-6,-7%
SMILES,HPGD inh,IMPase inh,ALDH1A1 inh
C=CC(C)(C)c1[nH]c2ccccc2c1C1=C(O)C(=O)C(c2c[nH]c3c(CC=C(C)C)cccc23)=C(O)C1=O,25µM*,10,?
COc1ccc(-c2nsc3c(SCC(=O)Nc4cc(C)ccc4C)ncnc23)cc1,-25%,1,7%
Cc1[nH]n(-c2nc(-c3ccccc3F)cc(=O)[nH]2)c(=O)c1CCO,/,/,9%
O=C(COC(=O)c1ccc(Cl)c(S(=O)(=O)N2CCc3ccccc3C2)c1)Nc1ncc(Cl)cc1Cl,-12%,/,-3%
CC1(c2ccccc2)NC(=O)N(CCOc2ccccc2)C1=O (stereo unspecified),1%,5,22µM*
Cc1c(Cl)cccc1NC(=S)/C(=C(\[O-])c1ccc(Cl)s1)[n+]1ccccc1,?,/,9%
Cc1ccc(C(=O)C(NC(=O)c2ccco2)N2CCOCC2)cc1 (stereo unspecified),-17%,14,28µM*
COc1ccc(CCN2C(=S)NC3CC2(C)Oc2ccc([N+](=O)[O-])cc23)cc1OC (stereo unspecified),-20%,9,-1%
O=C(C(=O)N1CCc2ccccc2C1)c1cn(CC(=O)N2CCOCC2)c2ccccc12,-13%,6,-5%
CN(C1CCCCC1)S(=O)(=O)c1ccc(NC(=O)Cn2nc(-c3ccc(F)cc3)ccc2=O)cc1,-15%,/,13%
COc1ccc(N2C(=O)C(CC(=O)Nc3ccc(F)cc3)N(CCc3ccc(OC)c(OC)c3)C2=O)cc1 (stereo unspecified),/,/,-3%
CCOC(=O)c1ccc(N2C(=O)CC(N3CCC(C(N)=O)(N4CCCCC4)CC3)C2=O)cc1 (stereo unspecified),-13%,1,8.9µM*
COc1ccc(-c2cc(C(=O)Oc3cccc(C)c3)c3ccccc3n2)cc1,/,-4,/
COc1cccc(C(=O)C2CCCN(C(=O)c3cccc(C#CC(C)(C)O)c3)C2)c1 (stereo unspecified),/,/,-3%
O=C(Nc1ccc2c(c1)OCO2)c1ccc(Br)s1,-23%,11,1%
CCn1c(N2CCN(C(=S)Nc3ccc(OC)cc3)CC2)nc2ccccc21,/,/,-3%
COc1ccc(S(=O)(=O)NNC(=O)C(=O)NNc2ccccn2)cc1,/,/,0%
Cc1cccc(N2C(=O)CC(N(O)c3ccccc3)C2=O)c1 (stereo unspecified),-9%,-1,?
CC1CCC/C(=N\NC(=O)c2ccncc2)C1 (stereo unspecified),0%,/,-3%
COCCN(C(=O)CN1CCN(S(=O)(=O)c2ccc(F)cc2)CC1)c1c(N)n(Cc2ccccc2)c(=O)[nH]c1=O,1%,/,2%
Cc1cc(C)cc(NC(=O)CSc2ccc(-c3ccco3)nn2)c1,?,5,7.1µM*
O=C(c1cc2c(s1)CCCC2)N1CCN(Cc2ccc3c(c2)OCO3)CC1,-27%,7,14µM*
CN(C)C(=O)c1ccc(-c2nc(N(C)Cc3ccco3)c3ccccc3n2)cc1,13µM*,/,?
NC(=O)CC[C@H](NC(=O)c1ccc(F)cc1)C(=O)OCC(=O)Nc1ccc(N2CCOCC2)cc1,-6%,/,11µM*
C/C(Cn1nc([N+](=O)[O-])cc1C)=N\NC(=O)COc1ccccc1[N+](=O)[O-],-8%,/,14µM*
SMILES,HPGD inh,IMPase inh,ALDH1A1 inh
Cc1ccc(NC(=O)C(=O)NCc2ccc(/C=C(/C#N)C(=O)NCc3cccnc3)o2)cc1C,-29%,/,?
CCc1ccc(NC(=O)c2ccc(OC)c([N+](=O)[O-])c2)cc1,-19%,/,11µM*
CCOC(=O)c1ccc(NC(=O)C2(c3ccc(Cl)cc3)CCCC2)cc1,-2%,1,-6%
COc1ccc(S(=O)(=O)Nc2cc3c4c(oc3c3ccccc23)CC(C)(C)CC4=O)cc1,-19%,7,3.2µM*
CC(C)=CCN1CCN(Cc2cccn2-c2ncccn2)CC1CCO (stereo unspecified),/,/,0%
Nn1cc(-c2ccccc2)nc1SCC(=O)NCCc1ccccc1,/,/,3.2µM*
CCCCN(CCCC)C1=C(C(=O)c2ccccc2)N(C)S(=O)(=O)c2ccccc21,/,1,/
CCCC(=O)NC(=S)Nc1ccc(Cl)cn1,-14%,-8,25µM*
COc1ccc(CCNC(=O)CN(c2cccc([N+](=O)[O-])c2)S(C)(=O)=O)cc1OC,/,/,-3%
CC(C)NC(=S)Nc1ccc2cn[nH]c2c1,-4%,/,?
O=C(Cc1ccc(Cl)cc1)Nc1ccccc1CO,-5%,0,6%
Cc1cccc(S(=O)(=O)NC(Cc2c[nH]c3ccccc23)C(=O)O)c1 (stereo unspecified),-5%,/,13%
COC(=O)c1ccc(CN2C(=O)NC3(CCC(C)CC3)C2=O)cc1 (stereo unspecified),/,/,-2%
CCC(CC)C(=O)Nc1c(C)n(C)n(-c2ccccc2)c1=O,-9%,-3,-1%
Cc1cc(C)c(S(=O)(=O)Nc2cc(SCC(=O)O)c(O)c3ccccc23)cc1C,1.1µM*,/,?
O=c1[nH]c(SCc2n[nH]c(=S)n2-c2ccccc2)nc2ccccc12,-24%,5,5%
O=C(NC(=S)Nc1ccc(Oc2ccccc2)cc1)c1ccc(Cl)cc1,-14%,5,14µM*
COc1ccc(OCC(=O)NNC(=O)c2cccs2)cc1,-4%,0,6%
Cc1sc(NC(=O)C2CCCCC2C(=O)O)c(C(N)=O)c1-c1ccccc1 (stereo unspecified),-14%,-4,-12%
O=C(CN1CCN(Cc2ccc3c(c2)OCO3)CC1)Nc1ccc2c(c1)OCCO2,-8%,6,2%
COc1cc(NC(=S)Nc2cccc(C)n2)cc(OC)c1OC,/,/,5%
Cc1cccc(NC(=S)NCCc2ccc3c(c2)OCCO3)c1C,/,/,7%
